Source: PubChem
Shown are actives, neighbours in structure and some others; about 3.5% of the full set was active somewhere.
BoNT-F LC inh: BoNT/F light chain protease inhibitors, primary screen, biochemical, flow cytometry, MLPCN library | inhibition, % at 10 µM | Multiplex microsphere protease cleavage assay | actives 0.22% (n = 360,000) | AID 588497, 2011 | Botulinum neurotoxin type F light chain protease (Clostridium botulinum); in the data active means inhibition above about 35%, passing the limit was not always enough; inconclusive means no clear call, values can overlap the other calls
Autofluor counter: compound fluorescence in toxin protease inhibitor counterscreen; compound autofluorescence counterscreen, microsphere flow cytometry; stronger effect = higher value; fluorescence intensity (concentration not given with the values); actives 3.1% (n = 360,000); AID 624483; in the data active means fluorescence intensity above about 16000; inconclusive means no clear call, values can overlap the other calls
Anthrax LF inh2: Bacillus anthracis LF protease inhibitors, primary screen, biochemical, multiplex microsphere, MLPCN library. actives 0.12% (n = 360,000). multiplex microsphere protease cleavage assay. inhibition, % at 10 µM. Lethal factor (Bacillus anthracis), P15917
BoNT-A LC inh2: BoNT/A light chain protease inhibitors, primary screen, biochemical, flow cytometry, MLPCN library; Botulinum neurotoxin type A light chain protease (Clostridium botulinum A str. ATCC 3502); multiplex microsphere protease substrate cleavage; inhibition, % at 10 µM; actives 0.17% (n = 360,000)
Of the large screens only hits and unclear results are named; the others gave an inactive call; ! = not active in a repeat. Unless noted, no stated cut-off is given here; in the data, active means inhibition above about 30%; inconclusive means no clear call, values can overlap the other calls; inactive means below that.

COC(=O)CN(C)C1CC(=O)N(c2ccc(Cl)cc2)C1=O (stereo not drawn)	Autofluor counter 22599
Fc1ccc(-c2nnc(Cc3nnc(-c4ccc(F)cc4)o3)o2)cc1	Autofluor counter 22771
CCCC[C@@H]1Cc2[nH][nH]c(=O)c2[C@H](c2cccc3ccccc23)O1	none
COc1ccc(Cl)cc1NC(=O)CN(C)C(=O)C1COc2ccccc2O1 (stereo not drawn)	none
COc1cc(CNC2CCCCCC2)cc(OC)c1OC	Autofluor counter 22719
Cn1c(=O)c2c(nc(CN3CCN(C(=O)c4ccco4)CC3)n2CCCc2ccccc2)n(C)c1=O	none
Cc1ccccc1-n1c(SCC(=O)N2CCC(C(=O)O)CC2)nnc1-c1ccncc1	none
Cc1ccc(S(=O)(=O)N2CCCN(S(=O)(=O)c3ccc(C)c(C)c3)CC2)cc1C	Autofluor counter 16751
CCON1C(=O)C2(CCCCC2)C(=O)C12C=CCCC2 (stereo not drawn)	none
CCN(CC)CCCNC(=O)c1ccc(OCC(=O)Nc2ccccc2C(F)(F)F)c(OC)c1	none
CCCN(CCC)C(=O)c1ccccc1C(=O)N(CCC)CCC	none
CCOC(CNC(=O)c1ccc2c(c1)nc(C)n2-c1cccc(F)c1)OCC	Autofluor counter 23358
Cc1cccc(N2CC(C(=O)Nc3nnc(SCC(=O)N4CCOCC4)s3)CC2=O)c1 (stereo not drawn)	none
COc1cc(OC)c(OC)cc1CNC1CCCCCC1	Autofluor counter 18257
CCOC(=O)C(=O)N(C)c1c(CC)nc2c(OCc3cc(Cl)cc(Cl)c3)cccn12	none
O=C(NC1CCCCC1)N1CCN(c2ncccn2)CC1	Autofluor counter 23207
CC1CN(C2=NC(=O)/C(=C3/C(=O)N(Cc4ccc(F)cc4)c4ccccc43)S2)CC(C)O1 (stereo not drawn)	BoNT-F LC inh inconclusive, Anthrax LF inh2 32, BoNT-A LC inh2 inconclusive
O=C1CCCC(O)=C1C1C2=C(CCCC2=O)Oc2ccccc21 (stereo not drawn)	Autofluor counter 21293, BoNT-A LC inh2 inconclusive
CC(C)(C)c1ccc(-n2ncc3c2CCCC3NC(=O)c2cnccn2)cc1 (stereo not drawn)	none
N#Cc1ccc(NC(=O)C2CC(c3ccc(F)cc3)=NO2)cc1 (stereo not drawn)	Autofluor counter 22651
Cc1ccnc(SC2CC(=O)N(c3ccc(F)cc3)C2=O)n1 (stereo not drawn)	none
CNC(=O)COC(=O)c1nc(-n2nc(C)cc2C)ccc1Cl	Autofluor counter 24164
CCOC(=O)C1CCN(Cc2ccc(OC)c(C)c2OC)CC1	Autofluor counter 16792
CCOC(=O)CN(C(=O)CSc1nnnn1C)c1ccccc1	none
O=C(CSc1n[nH]c(-c2ccncc2)n1)NCCc1ccccc1	none
COc1cc(OC)c(OC)cc1CNC(=O)c1cc(S(=O)(=O)N2CCOCC2)ccc1F	none
CCC1(c2ccccc2)NC(=O)N(CC(=O)Nc2ccc(S(=O)(=O)Nc3ncccn3)cc2)C1=O (stereo not drawn)	none
O=C(NN=C1CCCC1)c1ccc(O)cc1	none
CN(Cc1ccccc1)C(=O)Cn1nnc(-c2ccccc2)c1COc1ccccc1	none
COc1cccc(/C(O)=C2\C(=O)C(=O)N(c3ccccn3)C2c2cccc(OC)c2OC)c1 (stereo not drawn)	Autofluor counter 21089
CN(C)C(=O)c1cn(-c2ccccc2)nc1-c1cccs1	Autofluor counter 23620, BoNT-A LC inh2 inconclusive
CC(C)Nc1nc(NC(C)C)nc(N(C)C(N)=O)n1	Autofluor counter 19916
CC(C)(C)c1ccc(OCC(=O)NC2CCS(=O)(=O)C2)cc1 (stereo not drawn)	Autofluor counter 19473, BoNT-A LC inh2 inconclusive
CSC[C@H]1CN(c2ccccc2)C(=O)[C@@H]1CC(=O)Nc1ccc(Br)cc1	none
CCN(CC)CCNC(=O)Cc1nn(CC)c(=O)c2ccccc12	none
Cc1ccccc1NS(=O)(=O)c1nnc(NC(=O)C(C)C)s1	none
CCCCc1ccc(NC(=O)c2c(C)noc2C)cc1	Autofluor counter 17390
Cn1c(N)c(C(=O)Nc2ccc3ccccc3c2)sc1=S	Autofluor counter 21788, BoNT-A LC inh2 inconclusive
O=C(O)c1ccc(N2C(=O)CC(N3CCN(c4ccc(Cl)cc4)CC3)C2=O)cc1 (stereo not drawn)	BoNT-F LC inh inconclusive
O=C(c1ccccc1)N1CCN(C(=O)C2CC2)CC1	none
O=C(CCCCCn1c(SCC(=O)c2ccccc2)nc2ccccc2c1=O)NCc1ccco1	Autofluor counter 16253
COc1ccc(OC)c(NC(=O)CN(Cc2ccc(F)cc2)C2CCCCC2)c1	none
CC(=O)N1CCN(c2ccc(S(=O)(=O)N3CCCCC3)cn2)CC1	Autofluor counter 18018
COC(=O)Nc1ccc(Oc2ccccc2)cc1	Autofluor counter 21537
COc1ccc([N+](=O)[O-])cc1NC(=O)COC(=O)c1ccccn1	none
CCCOc1ccc(C(=O)Nc2ccc(N3CCOCC3)cc2N2CCOCC2)cc1OCC	none
Cc1c(C(=O)O)oc2c1C(O)CC(C)(C)C2 (stereo not drawn)	Autofluor counter 16667!
CCCNC(=O)c1onc(CSc2ccc(F)cc2)c1C(=O)NCCOC	none
c1cncc(-c2nnc3sc(-c4ccco4)nn23)c1	none
O=C1COc2ccc(C(=O)COC(=O)c3ccc(F)cc3Cl)cc2N1	none
CC(C)c1[nH]c(=O)c(C#N)c2c1COC(C)(C)C2	Autofluor counter 21618
Cc1n[nH]c(C)c1S(=O)(=O)N1CCC(C(=O)N2CCn3c2nc2ccccc23)CC1	none
O=C(Nc1ccncc1)c1ccc(NS(=O)(=O)c2ccc3[nH]c(=O)[nH]c3c2)cc1	none
Cc1cc(C)cc(Nc2nc(-c3ccc(S(=O)(=O)N4CCCC4)cc3)cs2)c1	none
COc1ccc(S(=O)(=O)NCCC(=O)NCc2ccccc2)cc1	Autofluor counter 21763
CC(=O)Nc1ccc(S(=O)(=O)NCCSCc2c(Cl)cccc2Cl)cc1	Autofluor counter 21984
Cn1c(=O)c2c(nc(CN3CCN(C(=O)c4ccco4)CC3)n2Cc2ccc(Cl)cc2)n(C)c1=O	Autofluor counter 18363
CC(C)(C)OC(=O)NCc1ccc(CNC(=O)c2nc[nH]c2C(=O)N2CCc3ccccc3C2)cc1	none
O=C(Nc1cccc(Cl)c1N1CCCC1)c1ccc(Br)o1	Autofluor counter 21468
CCCCOc1ccc(CN(C)c2ncnc(N)n2)cc1	Autofluor counter 22920, BoNT-A LC inh2 inconclusive
CC(=O)Nc1ccc(NC(=O)CCCCCN2C(=O)c3ccccc3C2=O)cc1	Autofluor counter 18712
COc1cc(N2CCOCC2)ncn1	Autofluor counter 23005, BoNT-A LC inh2 inconclusive
COc1ccccc1Cn1c(C)c(C(=O)NCc2ccco2)sc1=O	none
C=CCn1c(O)c(N=NC(=S)Nc2cccc(C)c2)c2ccccc21	BoNT-A LC inh2 30.3
CCOC(=O)N1CCN(C(=O)/C=C/c2ccc(OC)cc2)CC1	none
O=C(Nc1cccc(C(F)(F)F)c1)C1CCCN1S(=O)(=O)c1cccc2cccnc12 (stereo not drawn)	Autofluor counter 20787, BoNT-A LC inh2 inconclusive
c1ccc(CN(CCN2CCOCC2)Cc2ccccc2)cc1	none
O=C(NCCc1ccccc1)C(c1ccccc1)N(C(=O)c1csnn1)C1CC1 (stereo not drawn)	none
